The structures appear in SMILES notation. Where “and” joins values, the source holds several entries; their conditions need not be identical. Equal entries are not always repeated. Results filed as inconclusive are left out. Calls of active or inactive are those of the source. The call rests on the fitted dose curve; in most records, active means well fitted activation curve with a large enough effect; inconclusive means small, poorly fitted or top-dose-only effect; inactive means no such curve, though single readings can be large or run the other way. Starred links: 1 amine or outer side, 2 acyl side, 3 side chain; linkers in the order of their positions; H or OH if unused. Positions of bridges follow the written chain, without caps; N, C: chain ends. Non-standard residues stand in square brackets, D forms with d. Residues, ends and D or L forms follow the SMILES beside them. ξ: configuration not given here. *: point of attachment. X11 = NC1=NCCC(C(N[*:1])C(=O)[*:2])N1; ΔAla(3-NHCONH2) = NC(=O)NC=C(N)C(=O)O; pGlu = O=C1CC[C@@H](C(=O)O)N1; ξβ3hOrn = NCCCC(N)CC(=O)*; Dap = NC[CH](N)C(=O)O

Drawing on PubChem BioAssay (NCATS), this text covers activation for 34 compounds.

Cellular tumor antigen p53 (Homo sapiens), sequence (P04637 whole entry, looked up): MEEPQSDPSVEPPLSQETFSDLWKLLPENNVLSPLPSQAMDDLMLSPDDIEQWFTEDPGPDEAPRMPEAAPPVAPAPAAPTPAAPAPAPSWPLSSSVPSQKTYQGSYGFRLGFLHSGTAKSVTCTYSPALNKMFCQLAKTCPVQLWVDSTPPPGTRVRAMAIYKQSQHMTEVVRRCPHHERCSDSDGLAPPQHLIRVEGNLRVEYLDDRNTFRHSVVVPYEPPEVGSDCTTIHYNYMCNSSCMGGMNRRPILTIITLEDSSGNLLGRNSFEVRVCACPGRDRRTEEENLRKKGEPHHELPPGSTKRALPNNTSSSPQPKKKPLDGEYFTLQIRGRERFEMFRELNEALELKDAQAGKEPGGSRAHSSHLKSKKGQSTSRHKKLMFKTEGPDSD

The experiment addresses Cellular tumor antigen p53 (Homo sapiens) (UniProt P04637). The experiment in a line: Primary qHTS for small molecule compounds that upregulate eGFP-tagged delta133p53alpha (in N-terminal) cells. (AID 2060322).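 Further: series mostly up to about 56 µM; 0% = DMSO vehicle and 100% = reference activator; nearly all actives have a fitted effect of over 75% in size.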 Conditions: NCI-H358 eGFP-delta133p53alpha fluorescence, 24 h; activation: stronger effect = higher value. The method in brief:
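NCI-H358 cells pre-induced 24 h with 10 ng/ml doxycycline for eGFP-delta133p53alpha, plated dox-free and exposed 24 h at 37C to titrated compounds. Fixed, Hoechst-stained; gated GFP peak intensity by laser scanning cytometry, normalized to DMSO (0%) and 57.5 uM 5-azacytidine (100%).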
(In qHTS, concentration-response curves come from the screen itself.)
Consider `C#C[C@]1(O)CC[C@@H]2[C@@H]3CCc4cc(O)ccc4[C@H]3CC[C@@]21C`, for which the activation was 18.7% (inactive).
`Cc1ccc(O)c(-n2nc3ccccc3n2)c1`: the activation is 7.53% (inactive).
As to `CN1[C@@H]2CC[C@H]1CC(OC(=O)C(O)c1ccccc1)C2` (some centres undefined), the activation was 5.08% (inactive).
The figure for `Cc1cc(O)c2c(O)c3c(O)cccc3cc2c1` is 0.837% (inactive); for `CN(C)CC[C@H](c1ccc(Cl)cc1)c1ccccn1` it is 26.7% (inactive); for `NCCCC(N)CC(=O)NCC1NC(=O)C(CO)NC(=O)C(N)CNC(=O)C(C2CCN=C(N)N2)NC(=O)C(=CNC(N)=O)NC1=O` (stereo not drawn) (H-[Dap]S[Dap](ξβ3hOrn)[ΔAla(3-NHCONH2)][X11]; lactam 1-C; configuration not given here) it is -4.18% (inactive).
On to `CCCC(O)C(CC)CO` (centres undefined), for which the activation is 6.21% (inactive).
`CC(O)Cn1cnc2c1c(=O)n(C)c(=O)n2C` (centres undefined): the activation was 26.6% (inactive).
The figure for `Cc1sccc1Br` is 7.53% (inactive); for `CCOC(=O)O[C@]1(C(=O)OCCl)CC[C@@H]2[C@H]3CCC4=CC(=O)C=C[C@]4(C)[C@@H]3[C@@H](O)C[C@@]21C` it is -2.28% (inactive); for `OCCOCCN1CCN(C2=Nc3ccccc3Sc3ccccc32)CC1` it is 7.53% (inactive).
Consider `CNC(=O)c1cccc(-c2ccc3c(N4CCOC[C@H]4C)nc(N4CCOC[C@H]4C)nc3n2)c1`, for which the activation is 19.5% (inactive).
On to `CO[C@H]1/C=C\O[C@@]2(C)Oc3c(C)c(O)c4c(O)c(c5c(nc6cc(C)ccn65)c4c3C2=O)NC(=O)/C(C)=C\C=C/[C@H](C)[C@H](O)[C@@H](C)[C@@H](O)[C@@H](C)[C@H](OC(C)=O)[C@@H]1C`, for which the activation was -1.91% (inactive).
The figure for `NC(=O)NN=Cc1ccc([N+](=O)[O-])o1` is 13.5% (inactive); for `CC1(C)OC(=O)Nc2ccc(Br)cc21` it is 3.95% (inactive).
As for `Cc1ccc2c(Br)cc(Br)c(O)c2n1`, the activation was -18.4% (inactive).
The figure for `Oc1ccc(C(O)CNCCCCCCNCC(O)c2ccc(O)c(O)c2)cc1O` (centres undefined) is 2.82% (inactive); for `OC[C@@H](O)[C@H](O)[C@H](O)[C@@H](O)CO` it is -3.35% (inactive) and 22.6% (inactive); for `CC(C)Nc1cccnc1N1CCN(C(=O)c2cc3cc(NS(C)(=O)=O)ccc3[nH]2)CC1` it is -10.7% (inactive).
The figure for `CC(C)OC(=O)[C@H](C)N[P@](=O)(OC[C@H]1O[C@@H](n2ccc(=O)[nH]c2=O)[C@](C)(F)[C@H]1O)Oc1ccccc1` is 15% (inactive); for `O=C(O)Cc1cccc2ccccc12` it is 1.67% (inactive) and -33.3% (inactive).
The figure for `Nc1ncnc2c1ncn2Cc1c(F)cccc1Cl` is -17.6% (inactive); for `COC(=O)C1=C(C)NC(C)=C(C(=O)OCCc2ccc(N3CCN(C(c4ccccc4)c4ccccc4)CC3)cc2)C1c1cccc([N+](=O)[O-])c1` (centres undefined) it is -15.9% (inactive).
Take `CC(O)CCCCn1c(=O)c2c(ncn2C)n(C)c1=O` (centres undefined): the activation is -16.4% (inactive).
The figure for `Nc1nc(Cl)nc2c1ncn2[C@@H]1O[C@H](CO)[C@@H](O)[C@H]1F` is -22.8% (inactive); for `CCNC(=O)[C@@H]1CCCN1C(=O)[C@H](CCCN=C(N)N)NC(=O)[C@H](CC(C)C)NC(=O)CNC(=O)[C@H](Cc1ccc(O)cc1)NC(=O)[C@H](CO)NC(=O)[C@H](Cc1c[nH]c2ccccc12)NC(=O)[C@H](Cc1cnc[nH]1)NC(=O)[C@@H]1CCC(=O)N1` ([pGlu]HWSYGLRP-NHEt) it is 5.86% (inactive); for `CCOC(=O)N1CCN([N+]([O-])=NOc2ccc([N+](=O)[O-])cc2C#N)CC1` it is 12.2% (inactive).
Regarding `COc1cc(C(C)C)c(Oc2cnc(N)nc2N)cc1I`, the activation was 3.67% (inactive).
Regarding `C[C@]12CCC(=O)C=C1C=C[C@@H]1[C@@H]2CC[C@@]2(C)[C@H]1CC[C@@]21CCC(=O)O1`, the activation was -33.3% (inactive).
The figure for `OCCc1ccccc1` is 1.69% (inactive); for `CCCCCCCCCCCCCCCCCCNC(=O)OC1CCN(C(=O)OC[C@H](COC(=O)N(Cc2cccc[n+]2CC)C(=O)c2ccccc2OC)OC)CC1` it is 1.67% (inactive); for `C[C@@H]1[C@H](C)CC[C@]2(C(=O)O)CC[C@]3(C)C(=CC[C@@H]4[C@@]5(C)CC[C@H](O)C(C)(C)[C@H]5CC[C@]43C)[C@@H]12` it is -12.8% (inactive).
For the compound `CCC(C(=O)O)c1ccc(N2Cc3ccccc3C2=O)cc1` (centres undefined), the activation is 18.6% (inactive).
The figure for `O=C(O)c1ccc(OCCN2CCCCC2)cc1` is -14.1% (inactive).
